# Shown are actives, neighbours in structure and some others; about 4.8% of the full set was active somewhere.
# DRD3 agonist: qHTS of D3 Dopamine Receptor Agonist: qHTS; D3R DiscoveRx beta-arrestin cells, luminescence, 90 min; max activation, %; 410,000 compounds, 0.58% hits; in the data active means max activation above about 30%; further: 0% is about no effect
# Target sequence (P35462 whole entry, looked up): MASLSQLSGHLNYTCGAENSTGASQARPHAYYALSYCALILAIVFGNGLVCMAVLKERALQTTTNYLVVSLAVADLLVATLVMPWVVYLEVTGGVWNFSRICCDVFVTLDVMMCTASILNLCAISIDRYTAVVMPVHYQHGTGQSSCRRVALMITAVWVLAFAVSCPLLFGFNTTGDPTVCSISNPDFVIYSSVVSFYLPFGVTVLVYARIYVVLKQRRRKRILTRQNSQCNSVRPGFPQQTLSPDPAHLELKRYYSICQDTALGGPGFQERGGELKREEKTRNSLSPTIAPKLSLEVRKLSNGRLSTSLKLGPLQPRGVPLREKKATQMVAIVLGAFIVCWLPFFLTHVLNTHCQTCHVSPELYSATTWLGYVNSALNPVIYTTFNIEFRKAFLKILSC
#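 Agonist mode: compounds and dopamine controls were applied to plated cells for 90 min at 37 degrees C after an overnight attachment at 1500 cells/well. Luminescent read-out followed 30 - 60 minutes at room temperature with DiscoveRx detection reagent.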
# HepG2 tox-1: qHTS for Inhibitors of TGF-b: Cytotox Counterscreen; HepG2 CAGA-GFP viability, ATP luminescence, 18 h; AID 588856, 2011; 410,000 compounds, 0.76% hits; Potency, µM (doses to about 46.1 µM), for the others: top-dose activity change, negative = cytotoxicity, hits mostly cytotoxic; further: potency means the concentration at half of the fitted maximal effect
#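 CellTiter-Glo luminescence gave cytotoxicity after 18 hours at 37 degrees C. The cells were HepG2 CAGA-GFP in 1% FBS DMEM, stimulated with 500 pg/mL TGF-beta after compound addition. %Activity was normalised to no-cell wells (complete cell-killing) and DMSO (no toxicity), and curves were fitted and classified.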
# ATXN2 expr inh: Primary qHTS for Inhibitors of ATXN expression. 360,000 compounds, 0.72% hits. HEK-293 ATXN2-luciferase reporter, luminescence, 24 h. AID 1745845, 2022. Potency, µM (titrated, usually from 57 µM), for inactives: at the top dose activity change, negative = inhibition, actives largely listed as inhibitors; further: potency means the concentration at half of the fitted maximal effect; on the % scale 0 is the no-effect control and ±100 the full control effect; nearly all actives have a fitted effect of over 55% in size
#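 qHTS (up to 57 uM final) was run with 24 h compound exposure of reporter cells at 37 °C. Each well was multiplexed: SteadyGlo luminescence measured ATXN2-luciferase expression after a fluorogenic Gly-Phe-AFC viability readout (25 uM final).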
# S2 tox: Viability Counterscreen for Primary qHTS for Inhibitors of ATXN expression; S2 cells (HEK-293 line with an ATXN2-luciferase reporter) viability, CellTiter-Fluor protease fluorescence, 24 h; Potency, µM (series often up to 56.7 µM), actives largely listed as cytotoxic; 400,000 compounds, 0.49% hits; further: potency means the concentration at half of the fitted maximal effect; nearly all actives have a fitted effect of over 40% in size
# DRD3 antagonist: qHTS of D3 Dopamine Receptor Antagonist: qHTS; 360,000 compounds, 2.5% hits; max response, negative = inhibition, %; D(3) dopamine receptor (Homo sapiens), P35462; D3R cells, DiscoveRx beta-arrestin luminescence, antagonist mode; active compounds read low; in the data active means max response below about -50%; inconclusive means no clear call, values can overlap the other calls; further: on the % scale 0 is the no-effect control and ±100 the full control effect
#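 Cells expressing the human receptor were seeded at 1500 cells/well, incubated overnight at 37 degrees C in 5% CO2, then exposed to library compounds with dopamine controls for 90 minutes at 37 degrees C before luminescent detection.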
# TGFb inhibitor: qHTS for Inhibitors of TGF-b | HepG2 CAGA-GFP TGF-b/SMAD3 reporter, GFP fluorescence, 18 h; TGF-beta stimulated, 500 pg/mL final | Potency, µM (titrated, usually from 46.1 µM), inactives show at the highest dose activity, negative = inhibition, most hits filed as inhibitors | 410,000 compounds, 1.2% hits; further: potency means the concentration at half of the fitted maximal effect; on the % scale 0 is the no-effect control and ±100 the full control effect; nearly all actives have a fitted effect of over 65% in size
#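 HEPG2 CAGA-GFP, 1000 cells/well; 2 h settle, 37 C; cpd via pin tool; TGF-b 500 pg/mL final; 18 h, 37 C; GFP imaging ex488/em500-530; %Activity normalised to -TGF-b and +DMSO controls; CRC fit, curve class.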
# TGFb CAGA inh: qHTS for Inhibitors of TGF-b: Confirmation of Cherry Picks; shares compounds with TGFb inhibitor; HepG2 CAGA-GFP TGF-b reporter, GFP fluorescence, 18 h; cells stimulated with TGF-beta, 500 pg/mL; Potency, µM (highest dose often 46.1 µM), inactives show at the top dose activity, negative = inhibition, usual class: inhibitors; 1,600 compounds, 63% hits; AID 720534, 2013; further: potency means the concentration at half of the fitted maximal effect; on the % scale 0 is the no-effect control and ±100 the full control effect; nearly all actives have a fitted effect of over 65% in size
# HepG2 tox-2: qHTS for Inhibitors of TGF-b: Cytotox Counterscreen for Cherry Picks | shares compounds with TGFb inhibitor | HepG2 CAGA-GFP viability, ATP luminescence, 18 h; cells stimulated with TGF-beta, 500 pg/mL | Potency, µM (titrated, usually from 46.1 µM), for inactives: top-dose activity, negative = cytotoxicity, usual class: inhibitors | 1,600 compounds, 27% hits | AID 720535, 2013; further: potency means the concentration at half of the fitted maximal effect; on the % scale 0 is the no-effect control and ±100 the full control effect; nearly all actives have a fitted effect of over 70% in size
# CCL64 TGFb inh: qHTS for Inhibitors of TGF-b: CCL64 Cells Orthogonal Assay for Cherry Picks; shares compounds with TGFb inhibitor; CCL64 CAGA-GFP reporter, TGF-b stimulated, GFP fluorescence, 18 h; Potency, µM (doses to about 46.1 µM), inactives show top-dose activity, negative = inhibition, hits mostly inhibitors; 1,600 compounds, 41% hits; further: potency means the concentration at half of the fitted maximal effect; nearly all actives have a fitted effect of over 65% in size
# TGFb COP inh: qHTS for Inhibitors of TGF-b: Hit Validation in HepG2 Cells using COP promoter. AID 720537, 2013. Potency, µM (titrated, usually from 46.1 µM), for the others: top-dose activity, negative = inhibition, hits mostly inhibitors. shares compounds with TGFb inhibitor. HepG2 COP-GFP TGF-b reporter, GFP fluorescence, 18 h; cells stimulated by added recombinant TGF-beta. 1,600 compounds, 3% hits; further: potency means the concentration at half of the fitted maximal effect; nearly all actives have a fitted effect of over 70% in size
# An asterisk follows results filed as active; i = inactive; ? = inconclusive; · = not tested or not shown. Unless noted, the call rests on the fitted dose curve; in most records, active means well fitted curve in the direction sought with a large enough effect; inconclusive means small, poorly fitted or top-dose-only effect, or another doubt; inactive means no such curve, though single readings can be large; an effect the other way counts as inactive or inconclusive.
SMILES,DRD3 agonist,HepG2 tox-1,ATXN2 expr inh,S2 tox,DRD3 antagonist,TGFb inhibitor,TGFb CAGA inh,HepG2 tox-2,CCL64 TGFb inh,TGFb COP inh
Cc1ccc(C)n1-c1c(C(=O)NCCCN2CCN(c3ccc(F)cc3)CC2)sc2ncccc12,-20.9,-32.7%,-20.9%,i,·,?,·,·,·,·
Cc1cccc(Oc2ccc(N)cc2)c1,-0.6,1.9%,17.9%,i,15.5,1.4%,·,·,·,·
CC(C(=O)N1CCc2ccccc21)N1CCN(c2cccc(C(F)(F)F)c2)CC1 (configuration not stated),-7.3,-39.4%,-17.1%,i,0.8,7.08µM*,?,3.3%,?,-9.4%
Cc1cccc(NC(=O)C(NS(=O)(=O)c2ccc3c(c2)oc(=O)n3C)C(C)C)c1 (configuration not stated),2.4,-0.6%,8.0%,?,·,-23.4%,·,·,·,·
O=C(C[n+]1csc2ccccc21)c1ccc(I)cc1,·,-2.5%,·,·,·,-2.4%,·,·,·,·
O=[N+]([O-])c1cccc2nc(-c3ccccc3)c(-c3ccccc3)nc12,-21.0,-33.0%,-7.3%,i,-5.4,-9.6%,·,·,·,·
COc1ccc(Cl)cc1NC(=O)c1ccc2nc(Cc3ccccc3)oc2c1,7.4,-33.1%,-30.2%,i,·,-8.9%,·,·,·,·
COc1cc(NC(=O)Cn2c(SCc3ccc(F)cc3)nc3cccnc32)cc(OC)c1,-3.0,-5.8%,·,·,·,-2.5%,·,·,·,·
CN(CC(=O)Nc1cccc(S(=O)(=O)N2CCCC2)c1)CC(=O)Nc1ccc(Cl)c(C(F)(F)F)c1,10.1,-14.1%,?,?,-23.0,15.8µM*,16.4µM*,?,29.1µM*,59.7%
CCOc1ccc(S(=O)(=O)N2CCN(CC(O)COc3cccc([N+](=O)[O-])c3)CC2)cc1 (configuration not stated),-34.3,-28.1%,-26.1%,i,0.0,?,?,-13.1%,?,18.5%
O=C1C(Cc2ccccc2)Nc2ncnc(N3CCOCC3)c2N1Cc1ccccc1 (configuration not stated),-1.1,-0.2%,13.0%,i,-29.0,0.0%,·,·,·,·
Cc1ccc(CNc2nc(NCc3ccccc3)nc3ccsc23)c(C)c1,-9.4,-115.8%,?,?,-17.7,5.01µM*,?,?,14.6µM*,?
C=CCC[C@H](Cc1ccc(F)cc1)C(=O)OC[C@@H](Cc1c[nH]c2ccccc12)NC(=O)[C@H](CC=C)CC(=O)N(CCO)Cc1ccccc1,-1.5,-18.8%,?,20µM*,2.3,11.2µM*,11.6µM*,?,18.4µM*,28.7%
CCC[C@H]1C[C@H](C(=O)N[C@@H]([C@@H]2O[C@@H](SC)[C@@H](O)[C@@H](O)[C@@H]2O)[C@H](C)Cl)N(C)C1,·,·,-2.2%,·,·,·,·,·,·,·
COCCNc1nc(NCc2ccccc2)nc2ccsc12,-17.4,-22.9%,-7.7%,i,-1.4,2.51µM*,3.66µM*,?,4.11µM*,57.4%
CCOC(=O)c1ccc(N2C(=O)c3n[nH]c(-c4cccs4)c3C2c2cccc(F)c2)cc1 (configuration not stated),6.3,-95.6%,·,·,·,?,·,·,·,·
CCn1cc(S(=O)(=O)c2cccc(Cl)c2)c(=O)c2cc(F)c(N3CCN(C)CC3)cc21,2.6,-45.3%,·,·,·,-28.8%,·,·,·,·
COc1ccc(-n2c(=O)c3ccccc3n(Cc3ccccc3C)c2=O)c(OC)c1,-4.2,-3.3%,-18.4%,?,·,-33.2%,·,·,·,·
CN(C)c1ccc(/C=C/c2cc(/C=C/c3ccc(N(C)C)cc3)c3ccccc3n2)cc1,·,-5.6%,·,·,·,27.1%,·,·,·,·
Cn1c(/C(C#N)=C/c2ccc(C(F)(F)F)cc2)nc2ccccc21,8.5,-21.8%,·,·,·,·,·,·,·,·
COc1ccc(NC(=O)CNC(c2ccccc2)c2ccccc2)cc1Cl,-5.1,-28.9%,-11.4%,i,-14.1,11.2µM*,?,-10.5%,?,33.5%
CCCCCCOc1ccc(N2C(=O)CC(N(CCc3ccc(S(N)(=O)=O)cc3)C(C)=O)C2=O)cc1 (configuration not stated),3.4,-6.1%,-28.1%,i,-1.2,?,?,-15.6%,0.2%,11.4%
COC(=O)c1sccc1NC(=O)CN1CCN(c2ccc(F)cc2)CC1,4.5,-16.6%,-25.6%,i,39.3,11.2µM*,?,?,-2.6%,10.0%
COc1cccc(OCC(O)CN2CCC(Cc3ccccc3)CC2)c1 (configuration not stated),-8.5,-29.9%,-5.6%,i,-12.9,-2.6%,·,·,·,·
Clc1ccc2nc(-c3cccc(Br)c3)c(Cc3ccsc3)n2c1,6.6,-10.7%,56.9%,i,22.3,10µM*,?,?,?,0.3%
Cc1cc(N2CCN(c3ccccc3)CC2)n2cc(-c3ccccc3)nc2n1,2.6,-35.7%,21.9%,?,-6.5,?,?,-7.8%,-27.2%,25.0%
COc1ccc(C(=O)Nc2ccc3oc(Cc4ccc(Cl)cc4)nc3c2)cc1OC,3.9,-22.6%,?,?,20.0,15.8µM*,?,-17.7%,13.2%,0.3%
COc1ccc(-c2cccc(-c3cc(=O)oc4cc(OC)cc(OC)c34)c2)cc1,-7.4,3.2%,5.8%,i,5.6,1.41µM*,1.64µM*,-0.5%,1.46µM*,-24.9%

# Source: PubChem BioAssay
